The record followed here is the supplement of paper PMC6607015.

Where a name gives a salt, the structure may show the parent alone.

Common to all, as to settings: compound concentration in added solution (µM; 5 µl added to 20 µl cells): 10; 18 h
The subject of test [1] is A431. Nature of the test: LBPA endosome anti-LBPA integrated intensity (sum per cell), Z-score; higher = more LBPA staining. The method in brief:
(§1)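 Reported values are Z-scores from AcuityXpress normalisation of per-cell integrated LBPA or filipin staining. HeLa MZ or A431 cells (3,500/well in 20 µl) were seeded onto 5 µl of 10 µM compound solution in duplicate 384-well plates, incubated 18 h, fixed in 4% PFA, stained and imaged at 20×. MetaXpress segmentation measured the intensity over the whole cell or within LBPA endosomes.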

The test system of test [2] is HeLa MZ. The description is as above. The method in brief: as §1
In test [3] the test system is A431. The experiment in a line: whole-cell filipin (free cholesterol) integrated intensity, Z-score; higher = more cholesterol staining. The method in brief:
as §1

The test system of test [4] is HeLa MZ. Described as above. In short, it runs like this:
as §1

The subject of test [5] is A431. Nature of the test: filipin (cholesterol) integrated intensity within LBPA endosomes, Z-score; higher = more cholesterol in LBPA endosomes. In short, it runs like this:
as §1

Test [6] deals with HeLa MZ. The test is described as above. The method in brief:
as §1

With `NCCNCCNCCNCCN` [Tetraethylenepentamine pentahydrochloride], the results for the “LBPA endosome anti-LBPA integrated intensity (z-score)” value in test [1] and in test [2] were -0.276 and -0.00928, respectively. The “whole-cell filipin (z-score)” value amounted to 0.0109 in test [3] and 0.146 in test [4]. The “filipin (z-score)” value in test [5] is -0.392; in test [6], -0.197.

Turning to `C[C@H]1C[C@@H]2[C@H]([C@@H](O)C[C@@]3(C)[C@H]2CC[C@]3(O)C(=O)CO)[C@@]2(C)C=CC(=O)C=C12` [Methylprednisolone, 6-alpha], the “LBPA endosome anti-LBPA integrated intensity (z-score)” value in test [1] was -0.113; in test [2], 0.0903. For the same compound, the “whole-cell filipin (z-score)” value in test [3] is -0.236; in test [4] it was -0.329. The “filipin (z-score)” value in test [5] is -0.297; in test [6], -0.497.

`N=C(N)NC(=N)NCCc1ccccc1` [Phenformin hydrochloride]: the “LBPA endosome anti-LBPA integrated intensity (z-score)” value was -0.459 in test [1] and 0.0471 in test [2]. For the same compound, the “whole-cell filipin (z-score)” value in test [3] is -0.366; in test [4], 1.16. Further, the “filipin (z-score)” value in test [5] was -0.42; in test [6], -0.335.

In the case of `CN(CCOc1ccc(CC2SC(=O)NC2=O)cc1)c1ccccn1` (configuration not stated) [Rosiglitazone Hydrochloride], the “LBPA endosome anti-LBPA integrated intensity (z-score)” value in test [1] is -0.367; in test [2], 0.286. The “whole-cell filipin (z-score)” value in test [3] came to 0.193; in test [4], 0.897. Further, the “filipin (z-score)” value in test [5] is -0.277; in test [6], -0.0127.

`CC(CN(C)C)CN1c2ccccc2CCc2ccccc21` (configuration not stated) [Trimipramine maleate salt]: the entries for the “LBPA endosome anti-LBPA integrated intensity (z-score)” value in test [1] and in test [2] were 2.39 and 1.13, respectively. Also, the entries for the “whole-cell filipin (z-score)” value in test [3] and in test [4] were 1.92 and 0.599, respectively. The “filipin (z-score)” value was 2.57 in test [5] and 1.53 in test [6].

As for `C=C1/C(=C\C=C2/CCC[C@]3(C)[C@@H]([C@H](C)CCCC(C)C)CC[C@@H]23)C[C@@H](O)C[C@@H]1O` [Alfacalcidol], the results for the “LBPA endosome anti-LBPA integrated intensity (z-score)” value in test [1] and in test [2] were 0.0439 and -0.204, respectively. Further, the “whole-cell filipin (z-score)” value is -0.362 in test [3] and -0.701 in test [4]. Further, the “filipin (z-score)” value in test [5] was -0.145; in test [6], -0.743.

Consider `CCC1(c2ccccc2)C(=O)NCNC1=O` [Primidone], for which the “LBPA endosome anti-LBPA integrated intensity (z-score)” value was -0.559 in test [1] and -0.0866 in test [2]. In addition, the “whole-cell filipin (z-score)” value was -0.586 in test [3] and -0.472 in test [4]. Also, the results for the “filipin (z-score)” value in test [5] and in test [6] were -0.509 and -0.574, respectively.

`c1ccc2c(CC3=NCCN3)cccc2c1` [Naphazoline hydrochloride]: the “LBPA endosome anti-LBPA integrated intensity (z-score)” value in test [1] is -0.505; in test [2], 0.993. Also, the “whole-cell filipin (z-score)” value in test [3] is -0.75; in test [4] it was 0.085. Also, the “filipin (z-score)” value in test [5] is -0.523; in test [6], 0.0798.

Consider `Cc1nc2n(c(=O)c1CCN1CCC(c3noc4cc(F)ccc34)CC1)CCCC2` [Risperidone], for which the “LBPA endosome anti-LBPA integrated intensity (z-score)” value in test [1] was determined as 0.208; in test [2], 1.64. Moreover, the results for the “whole-cell filipin (z-score)” value in test [3] and in test [4] were 0.491 and 0.264, respectively. Moreover, the “filipin (z-score)” value in test [5] was -0.0506; in test [6] it was 0.539.

For `CCCCC1C(=O)N(c2ccccc2)N(c2ccccc2)C1=O` [Phenylbutazone], the “LBPA endosome anti-LBPA integrated intensity (z-score)” value was -0.242 in test [1] and 0.571 in test [2]. Besides, the “whole-cell filipin (z-score)” value is -0.047 in test [3] and 0.231 in test [4]. In addition, the “filipin (z-score)” value is -0.314 in test [5] and -0.301 in test [6].

Consider `Nc1ccn([C@@H]2CS[C@H](CO)O2)c(=O)n1` [Lamivudine], for which the “LBPA endosome anti-LBPA integrated intensity (z-score)” value in test [1] is -0.481; in test [2] it was -0.745. Also, the figures for the “whole-cell filipin (z-score)” value in test [3] and in test [4] were -0.233 and -0.14, respectively. Besides, the entries for the “filipin (z-score)” value in test [5] and in test [6] were -0.498 and -0.564, respectively.

On to `COc1ccc(C(Cl)=C(c2ccc(OC)cc2)c2ccc(OC)cc2)cc1` [Chlorotrianisene], for which the figures for the “LBPA endosome anti-LBPA integrated intensity (z-score)” value in test [1] and in test [2] were -0.163 and -0.13, respectively. In addition, the “whole-cell filipin (z-score)” value in test [3] was 0.392; in test [4] it was -0.127. The entries for the “filipin (z-score)” value in test [5] and in test [6] were -0.183 and -0.174, respectively.
